Test results from PubChem BioAssay (NCI).
About 83,000 compounds went through this panel and 20% of them were active in at least one assay; those are over-represented in the sample as a whole.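 Assay: single dose, 48 h. Readout: percent growth (0 = no net growth; negative = cell death). Active: <10.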 Values without a mark were called inactive. Activity calls are given as the source filed them.

The molecules below were run on HL-60(TB) leukemia (assay: NCI-60 one-dose screen, 48 h (100 = growth as untreated, 0 = no growth, -100 = all killed)). Conditions: 10 µM unless noted.

Row | SMILES | growth
1 | N=c1ccc2nc3ccc(N)cc3sc-2c1 | 0.816% (active)
2 | N#C/C(Sc1nc2sc3c(c2c(=O)n1Cc1ccccc1)CCCC3)=C1/SC=C(c2ccc(Cl)cc2)N1c1ccccc1 | 84.3%
3 | COc1ccc(/C(=C/c2ccc3ccccc3c2)c2nn[nH]n2)cc1OC | -1.21% (active)
4 | O=C(N/N=C/c1ccc([N+](=O)[O-])cc1)c1ccc(Br)o1 | 123%
5 | O=C1Nc2ccccc2C12CC(c1ccccc1)=NN2 (stereo not given) | -8.55% (active)
6 | NC(=O)NNC(=O)c1ccccc1 | 103%
7 | O=C1Cc2cc(CCN3CCN(c4nsc5ccccc45)CC3)c(Cl)cc2N1 | 108%
8 | CC(=O)N1N=C(c2ccc(F)cc2)CC1c1sc(N(C)Cc2ccccc2)nc1Cl (stereo not given) | 109%
9 | CCCc1cc(C(N)=S)ccn1 | 103%
10 | O=C(/C=C/c1ccc(F)cc1)Nc1ncc(Cc2ccc(F)cc2)s1 | -26.6% (active)
11 | COc1ccc(NC(=O)CSc2nc3ccccc3c(=O)n2-c2ccccc2C(F)(F)F)c(OC)c1OC | 103%
12 | Cc1nc2scc(-c3ccc(Cl)cc3)n2c(=O)c1CCN1CCOCC1 | 99.6%
13 | Nc1nn(C(=O)Nc2ccc(Cc3ccccc3)cc2)c2ccc(Cl)cc12 | 24.9%
14 | O=C(/C=C/c1ccc(Cl)cc1)c1ccc(Nc2nc(NCCO)nc(Nc3ccc(Cl)cc3)n2)cc1 | 99.4%
15 | Brc1cccc(-c2nc(-c3ccc4c(c3)OCCO4)co2)c1 | 29.1% [25 µM]
16 | O=C(Cc1nc2cc(Cl)c(Cl)cc2nc1CC(=O)c1cccnc1)c1cccnc1 | 39.6%
17 | COC(=O)c1ccc2c(c1)n(Cc1ccc3ccccc3c1)c[n+]2Cc1ccc2ccccc2c1 | -18.8% (active)
18 | CCCC(=O)Nc1ccc2c(c1)CN1C(=O)c3ccccc3C1=N2 | 81.9%
19 | NC1=NC(c2ccc(Cl)cc2)C2=C(N1)/C(=C/c1ccc(Cl)cc1)CCC2 (stereo not given) | 64.8%
20 | CC(c1ccccc1)N1C(=O)CSC1=S (stereo not given) | -40.6% (active)
21 | COC(=O)c1c2c(c(C)[n+]([O-])c1C)C(=O)C(NCc1ccc(F)cc1)=CC2=O | -51.5% (active)
22 | O=C(CCCCCCC(=O)Nc1ccccc1)NO | -0.31% (active)
23 | O=C(Cn1cc(CN2CCN(c3ccnc4cc(Cl)ccc34)CC2)nn1)Nc1cccc([N+](=O)[O-])c1 | 102%
24 | O=C(N(c1ccccc1)c1ccccc1)n1ccc2nc(Cl)nc(Cl)c21 | 49.5%
25 | CN1CCN(Cc2ccc(C(=O)Nc3cncc(C#Cc4cnc5cccnn45)c3)cc2C(F)(F)F)CC1 | 1.37% (active)
